LDHA inh = qHTS assay for inhibitors of human lactate dehydrogenase; activity change, % (values are at about 110 or 230 µM); 0.15% of 480,000 active; purified LDHA, NADH/diaphorase-resazurin fluorescence; stronger effect = lower value; in the data active = activity change below about -30%; inconclusive = mostly about -25% to -30%;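 note: plate controls were DMSO wells for no effect and wells without enzyme for full effect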
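Remaining NADH was detected by diaphorase (0.133 mg/mL) converting 37 µM resazurin to fluorescent resorufin, read at 0 and 20 minutes. The preceding 5-minute room-temperature reaction used 2 nM LDHA, 0.2 mM sodium pyruvate and 0.06 mM NADH at pH 7.4.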
ERG-DNA inh = qHTS for Small Molecule Inhibitors of the ERG Ets/DNA interaction | Transcriptional regulator ERG (Homo sapiens), P11308 | fluorescence polarization, His-ERG Ets domain / labelled DNA | Potency, µM (doses to about 76.9 µM), inactives show at the top dose FP activity, negative = inhibition, most hits filed as inhibitors | 0.028% of 370,000 active; active = well fitted inhibition curve with a large enough effect in the polarisation, with a control signal flat; inconclusive = small, poorly fitted or top-dose-only effect, or effect the other way, or a change in a side signal; inactive = no such curve, though single readings can be large or run the other way; the % refers to the polarisation;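 note: polarization taken with two DNA probes labelled with fluorescein and Texas red; potency is the fitted concentration of half-maximal effect; % of control where 0% means no effect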
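His-tagged ERG Ets domain (1 uM in the protein solution; 300mM KCl, 50mM Tris-HCl, 1mM EDTA, 1mM DTT, pH 7.5) received compound, then a probe mix of 5 nM fluorescein-DNA and 100nM Texas-615-DNA. Fluorescence polarization was read for both dyes.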
A549 viability = Nrf2 qHTS screen for inhibitors: counterscreen for cytotoxicity; Potency, µM (series often up to 46 µM), for the others: at the highest dose activity change, negative = cytotoxicity, hits mostly inhibitors; 0.16% of 390,000 active; A549 ARE-Fluc cells, CellTiter-Fluor viability, 18-24 h; note: potency is the fitted concentration of half-maximal effect; % is set by controls: 0 for no effect and ±100 for the full control effect
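Cytotoxicity counterscreen: CellTiter-Fluor fluorescence was measured in A549 ARE_Fluc cells after 18-24 h of compound exposure in a concentration series. The subsequent BugLite luminescent read reports ARE-luciferase activity.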
12-LOX inh = Primary qHTS assay for inhibitors of human arachidonate 12S-lipoxygenase (ALOX12): Round 2 | Potency, µM (doses to about 108 µM), without a hit: at the top dose activity change, negative = inhibition, usual class: inhibitors | AID 1671190, 2021 | 1.1% of 580,000 active | purified 12hLO, xylenol orange hydroperoxide absorbance | Polyunsaturated fatty acid lipoxygenase ALOX12 (Homo sapiens), P18054; note: potency is the fitted concentration of half-maximal effect; % is set by controls: 0 for no effect and ±100 for the full control effect
Target sequence (P18054 whole entry, looked up): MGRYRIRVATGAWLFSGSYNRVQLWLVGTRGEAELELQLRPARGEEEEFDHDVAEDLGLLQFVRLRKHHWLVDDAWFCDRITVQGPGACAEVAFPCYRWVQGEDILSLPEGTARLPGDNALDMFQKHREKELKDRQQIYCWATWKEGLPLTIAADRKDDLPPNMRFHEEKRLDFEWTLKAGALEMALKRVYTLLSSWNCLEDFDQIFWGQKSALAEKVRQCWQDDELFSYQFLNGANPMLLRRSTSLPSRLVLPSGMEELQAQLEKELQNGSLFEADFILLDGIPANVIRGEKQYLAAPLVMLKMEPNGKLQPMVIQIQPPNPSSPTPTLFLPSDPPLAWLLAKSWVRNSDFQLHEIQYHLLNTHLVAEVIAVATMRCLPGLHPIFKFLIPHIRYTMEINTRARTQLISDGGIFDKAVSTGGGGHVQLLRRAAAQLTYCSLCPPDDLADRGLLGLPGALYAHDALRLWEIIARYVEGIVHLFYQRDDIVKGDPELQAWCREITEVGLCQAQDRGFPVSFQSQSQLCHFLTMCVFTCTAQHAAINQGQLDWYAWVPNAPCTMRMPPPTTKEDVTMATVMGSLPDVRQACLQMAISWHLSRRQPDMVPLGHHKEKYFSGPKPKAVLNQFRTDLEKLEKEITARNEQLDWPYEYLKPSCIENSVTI
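Purified human 12hLO at 150 nM in 25 mM Hepes, 0.01% Triton X-100, pH 7.0, preincubated 15 min at room temperature with compound. Reaction started with 40 uM arachidonic acid, 30 min at room temperature. Hydroperoxide measured by Fe-xylenol orange, 573/405 nm absorbance ratio.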
Nrf2 block = Nrf2 qHTS screen for inhibitors. A549 ARE-Fluc reporter, luciferase luminescence, 18-24 h. Potency, µM (top dose mostly 46 µM), without a hit: top-dose activity change, negative = inhibition, hits mostly inhibitors. 2.1% of 360,000 active. AID 504444, 2011; note: potency is the fitted concentration of half-maximal effect; % is set by controls: 0 for no effect and ±100 for the full control effect; nearly all actives have a fitted effect of over 60% in size
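Quantitative HTS in A549 cells stably bearing an antioxidant response element-firefly luciferase construct. Inhibition of Nrf2-driven transcription was scored by luminescence after 18-24 h of compound exposure at 37 °C.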
Nrf2 activator = qHTS of Nrf2 Activators | AREc32 ARE-luciferase reporter (MCF7-derived line), luminescence, 24 h | Potency, µM (highest dose often 46.1 µM), without a hit: at the highest dose activation, usual class: activators | 0.31% of 410,000 active; note: potency is the fitted concentration of half-maximal effect; % of control where 0% means no effect; nearly all actives have a fitted effect of over 65% in size
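Quantitative high-throughput format: AREc32 reporter cells, 1000 per well, received compound by pin transfer and were incubated 24 hr at 37 deg C, 5% CO2, before Steady-Glo luminescence detection.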
* = called active by the depositor; ! = not active in a repeat; [ ] = remark or other dose. Only some compounds are listed: those with a hit (about 2.7% of all), similar ones and a draw of the others. Unless noted, calls come from the whole dose curve; as a rule, active = well fitted curve in the direction sought with a large enough effect; inconclusive = small, poorly fitted or top-dose-only effect, or another doubt; inactive = no such curve, though single readings can be large; an effect the other way counts as inactive or inconclusive.

Results for CNC(=O)c1ccsc1NC(=O)c1ccc(S(=O)(=O)N2CCCc3ccccc32)cc1 ?
LDHA inh: -8; ERG-DNA inh: 15%; A549 viability: -10%; 12-LOX inh: -22%; Nrf2 block: 18µM*; Nrf2 activator: 0%

How did C[C@@H]1C[C@@H]2[C@H]3CCC4=CC(=O)C=C[C@]4(C)[C@]3(F)[C@@H](O)C[C@@]2(C)[C@@]1(O)C(=O)CO do in these assays?
12-LOX inh: 0%

What do the screens show for `c1ccc(CN2CCN(c3ncnc4scc(-c5ccccc5)c34)CC2)cc1`?
LDHA inh: -1; 12-LOX inh: 64%

Results for Cc1cccnc1CCNC(=O)CC1C(=O)NCCN1CC1CCCCC1 (stereo not given) ?
LDHA inh: 4; ERG-DNA inh: 4%; A549 viability: 2%; 12-LOX inh: 0%; Nrf2 block: 23µM*; Nrf2 activator: 1%

Results for Clc1cccc(N2CCN(c3ncnc4c3nc3n4CCCCC3)CC2)c1 ?
LDHA inh: 5; ERG-DNA inh: -6%; A549 viability: inconclusive; 12-LOX inh: -15%; Nrf2 block: 13µM*; Nrf2 activator: 0%

What do the screens show for `C[N+](C)(C)C/C=C1/COCO1`?
LDHA inh: -9; ERG-DNA inh: 4%; A549 viability: -3%; 12-LOX inh: 11µM*!; Nrf2 block: -2%; Nrf2 activator: 0%

Results for COc1ccc(-c2cc(C(=O)NCC(c3ccc(C)o3)N3CCN(C)CC3)no2)cc1 (stereo not given) ?
LDHA inh: -18; 12-LOX inh: -4%

How did CCCCCn1c(COc2ccc(Cl)cc2)n[nH]c1=S do in these assays?
LDHA inh: 7; 12-LOX inh: inconclusive

Results for N#Cc1ccc(OCC(O)CSc2ccc(O)cc2)cc1 (stereo not given) ?
LDHA inh: -1; 12-LOX inh: -21%

Results for Cc1cccc(C(=O)NNC(=S)NC(=O)c2ccc(C(C)(C)C)cc2)c1 ?
LDHA inh: -10; 12-LOX inh: 18µM*

What do the screens show for `Cc1ccc(C)c(C(C)NC(=O)C2CCCC2)c1` (stereo not given)?
LDHA inh: -3; ERG-DNA inh: 6%; A549 viability: -1%; 12-LOX inh: -20%; Nrf2 block: 2%; Nrf2 activator: -1%

How did CCOc1cc(/C=C/c2nc3ccccc3s2)ccc1O do in these assays?
LDHA inh: 3; 12-LOX inh: 40µM*

Results for Cn1cnc2c1c(=O)n(CC(=O)N(CCc1cccs1)Cc1cccs1)c(=O)n2C ?
LDHA inh: 7; 12-LOX inh: -24%

Results for Cc1ccc(NS(=O)(=O)c2cc(NC(=O)c3ccc4c(c3)NC(=O)CS4)ccc2Cl)c(C)c1 ?
LDHA inh: -1; ERG-DNA inh: -5%; A549 viability: inconclusive; 12-LOX inh: inconclusive; Nrf2 block: 7.3µM*; Nrf2 activator: -1%

What do the screens show for `O=C(NC1CCN(Cc2ccccc2)CC1)c1cc2cc(F)ccc2[nH]1`?
LDHA inh: 4; 12-LOX inh: -24%

Results for Cc1c(OCC(F)(F)F)ccnc1CSc1nc2ccccc2[nH]1 ?
LDHA inh: -3; ERG-DNA inh: 2%; A549 viability: -9%; 12-LOX inh: 0%; Nrf2 block: -28%; Nrf2 activator: 2%

How did CN(C(=O)CN1CCN(c2cc(-c3ccc(-c4ccccc4)cc3)ncn2)CC1)c1ccccc1 do in these assays?
LDHA inh: -5; 12-LOX inh: 45µM*; Nrf2 activator: 0%

From PubChem
